Laboratory results as given in PubChem BioAssay AID1159580 (chemical genetic matrix, 2015).
About 2,000 (36%) of roughly 5,500 compounds were called active. Inconclusive results (about 18%) are left out. Cut-off read from the data, not from the text of the source: active = normalized growth mostly below about 0.91 (no sharp cut-off); inconclusive = no clear call, values can overlap the other calls; inactive = mostly above about 0.92. Some of the results follow.

Test: chemical genetic growth profiling, strain panel (AID 1159580);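 note: tested at 20 µM; growth read once vehicle control cultures reached saturation at 30 °C; 1 = growth at the plate median or of vehicle wells; lower values mean less growth of the strain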
Conditions: growth OD
[1] = S. cerevisiae deletion strains, locus YAR019C, strain CDC15, stronger effect = lower value
[2] = S. cerevisiae deletion strains, locus YBL105C, strain PKC1, stronger effect = lower value
[3] = S. cerevisiae deletion strains, locus YBR135W, strain CKS1, stronger effect = lower value
[4] = S. cerevisiae deletion strains, locus YBR136W, strain MEC1, stronger effect = lower value
[5] = S. cerevisiae deletion strains, locus YBR160W, strain CDC28, stronger effect = lower value
[6] = S. cerevisiae deletion strains, locus YDL017W, strain CDC7, stronger effect = lower value
[7] = S. cerevisiae deletion strains, locus YDL028C, strain MPS1, stronger effect = lower value
[8] = S. cerevisiae deletion strains, locus YDL101C, strain DUN1, stronger effect = lower value
[9] = S. cerevisiae deletion strains, locus YDL108W, strain KIN28, stronger effect = lower value
[10] = S. cerevisiae deletion strains, locus YDL132W, strain cdc53, stronger effect = lower value
[11] = S. cerevisiae deletion strains, locus YDL214C, strain PRR2, stronger effect = lower value
[12] = S. cerevisiae deletion strains, locus YDR052C, strain DBF4, stronger effect = lower value
[13] = S. cerevisiae deletion strains, locus YDR054C, strain cdc34, stronger effect = lower value
[14] = S. cerevisiae deletion strains, locus YDR226W, strain ADK1, stronger effect = lower value
[15] = S. cerevisiae deletion strains, locus YDR477W, strain SNF1, stronger effect = lower value
[16] = S. cerevisiae deletion strains, locus YER123W, strain YCK3, stronger effect = lower value
[17] = S. cerevisiae deletion strains, locus YER133W, strain GLC7, stronger effect = lower value
[18] = S. cerevisiae deletion strains, locus YFL009W, strain cdc4, stronger effect = lower value
[19] = S. cerevisiae deletion strains, locus YFL029C, strain CAK1, stronger effect = lower value
[20] = S. cerevisiae deletion strains, locus YFR003C, strain YPI1, stronger effect = lower value
[21] = S. cerevisiae deletion strains, locus YFR019W, strain FAB1, stronger effect = lower value
[22] = S. cerevisiae deletion strains, locus YFR028C, strain CDC14, stronger effect = lower value
[23] = S. cerevisiae deletion strains, locus YGR040W, strain KSS1, stronger effect = lower value
[24] = S. cerevisiae deletion strains, locus YGR052W, strain FMP48, stronger effect = lower value
[25] = S. cerevisiae deletion strains, locus YGR092W, strain DBF2, stronger effect = lower value
[26] = S. cerevisiae deletion strains, locus YHR030C, strain SLT2, stronger effect = lower value
[27] = S. cerevisiae deletion strains, locus YHR079C, strain IRE1, stronger effect = lower value
[28] = S. cerevisiae deletion strains, locus YHR082C, strain KSP1, stronger effect = lower value
[29] = S. cerevisiae deletion strains, locus YHR205W, strain SCH9, stronger effect = lower value
[30] = S. cerevisiae deletion strains, locus YIL147C, strain SLN1, stronger effect = lower value
[31] = S. cerevisiae deletion strains, locus YJL095W, strain BCK1, stronger effect = lower value
[32] = S. cerevisiae deletion strains, locus YJL128C, strain PBS2, stronger effect = lower value
[33] = S. cerevisiae deletion strains, locus YJL157C, strain FAR1, stronger effect = lower value
[34] = S. cerevisiae deletion strains, locus YJR016C, strain ILV3, stronger effect = lower value
[35] = S. cerevisiae deletion strains, locus YJR066W, strain TOR1 (second series), stronger effect = lower value
[36] = S. cerevisiae deletion strains, locus YJR066W, strain TOR1, stronger effect = lower value
[37] = S. cerevisiae deletion strains, locus YKL048C, strain ELM1, stronger effect = lower value
[38] = S. cerevisiae deletion strains, locus YKL067W, strain YNK1, stronger effect = lower value
[39] = S. cerevisiae deletion strains, locus YKL101W, strain HSL1, stronger effect = lower value
[40] = S. cerevisiae deletion strains, locus YKL193C, strain SDS22, stronger effect = lower value
[41] = S. cerevisiae deletion strains, locus YKL203C, strain TOR2, stronger effect = lower value
[42] = S. cerevisiae deletion strains, locus YLR113W, strain HOG1, stronger effect = lower value
[43] = S. cerevisiae deletion strains, locus YLR133W, strain CKI1, stronger effect = lower value
[44] = S. cerevisiae deletion strains, locus YLR403W, strain SFP1, stronger effect = lower value
[45] = S. cerevisiae deletion strains, locus YML070W, strain DAK1, stronger effect = lower value
[46] = S. cerevisiae deletion strains, locus YMR001C, strain CDC5, stronger effect = lower value
[47] = S. cerevisiae deletion strains, locus YMR205C, strain PFK2 (second series), stronger effect = lower value
[48] = S. cerevisiae deletion strains, locus YMR277W, strain FCP1, stronger effect = lower value
[49] = S. cerevisiae deletion strains, locus YNL006W, strain LST8, stronger effect = lower value
[50] = S. cerevisiae deletion strains, locus YNL020C, strain ARK1, stronger effect = lower value
[51] = S. cerevisiae deletion strains, locus YNL161W, strain CBK1, stronger effect = lower value
[52] = S. cerevisiae deletion strains, locus YNL183C, strain NPR1, stronger effect = lower value
[53] = S. cerevisiae deletion strains, locus YNL207W, strain RIO2, stronger effect = lower value
[54] = S. cerevisiae deletion strains, locus YNL222W, strain SSU72, stronger effect = lower value
[55] = S. cerevisiae deletion strains, locus YNL307C, strain MCK1 (second series), stronger effect = lower value
[56] = S. cerevisiae deletion strains, locus YOL078W, strain AVO1, stronger effect = lower value
[57] = S. cerevisiae deletion strains, locus YOL136C, strain PFK27, stronger effect = lower value
[58] = S. cerevisiae deletion strains, locus YOR061W, strain CKA2, stronger effect = lower value
[59] = S. cerevisiae deletion strains, locus YOR119C, strain RIO1, stronger effect = lower value
[60] = S. cerevisiae deletion strains, locus YOR231W, strain MKK1, stronger effect = lower value
[61] = S. cerevisiae deletion strains, locus YOR329C, strain SCD5, stronger effect = lower value
[62] = S. cerevisiae deletion strains, locus YPL031C, strain PHO85, stronger effect = lower value
[63] = S. cerevisiae deletion strains, locus YPL153C, strain RAD53, stronger effect = lower value
[64] = S. cerevisiae deletion strains, locus YPL204W, strain HRR25, stronger effect = lower value
[65] = S. cerevisiae deletion strains, locus YPL209C, strain IPL1, stronger effect = lower value
[66] = S. cerevisiae deletion strains, locus YPL256C, strain CLN2, stronger effect = lower value
[67] = S. cerevisiae deletion strains, locus YPR025C, strain CCL1, stronger effect = lower value
[68] = S. cerevisiae deletion strains, locus YPR106W, strain ISR1, stronger effect = lower value
[69] = S. cerevisiae deletion strains, locus YPR111W, strain DBF20, stronger effect = lower value
[70] = S. cerevisiae deletion strains, strain NNK1, stronger effect = lower value
[71] = S. cerevisiae deletion strains, strain TSCII, stronger effect = lower value

Measured: normalized growth

O=C1/C(=C/c2cccs2)COc2ccccc21
active: [2] 0.899 | [8] 0.908 | [26] 0.778 | [30] 0.891 | [35] 0.603 | [42] 0.667 | [61] 0.9 | [65] 0.894 | [66] 0.802
inactive: [1] 0.903 | [3] 0.913 | [4] 0.899 | [5] 0.908 | [6] 0.911 | [7] 0.9 | [9] 0.901 | [10] 0.902 | [11] 0.793 | [12] 0.93 | [13] 0.88 | [14] 0.901 | [15] 0.779 | [16] 0.73 | [17] 0.765 | [18] 0.901 | [19] 0.897 | [20] 0.906 | [21] 0.884 | [22] 0.901 | [23] 0.766 | [24] 0.767 | [25] 0.684 | [27] 0.871 | [28] 0.735 | [29] 0.783 | [31] 0.832 | [32] 0.873 | [33] 0.789 | [34] 0.9 | [36] 0.762 | [37] 0.873 | [38] 0.831 | [39] 0.829 | [40] 0.901 | [41] 0.853 | [43] 0.86 | [44] 0.796 | [45] 0.802 | [46] 0.895 | [47] 0.831 | [48] 0.909 | [49] 0.916 | [50] 0.839 | [51] 0.906 | [52] 0.763 | [53] 0.9 | [54] 0.91 | [55] 0.803 | [56] 0.906 | [57] 0.816 | [58] 0.813 | [59] 0.833 | [60] 0.82 | [62] 0.756 | [63] 0.777 | [64] 0.786 | [67] 0.911 | [68] 0.901 | [69] 0.907 | [70] 0.906 | [71] 0.895

O=C1/C(=C/c2ccc(Cl)cc2)COc2ccc(F)cc21
active: [26] 0.305 | S. cerevisiae deletion strains, locus YLR039C, strain RIC1, stronger effect = lower value 0.472 | S. cerevisiae deletion strains, locus YLR085C, strain ARP6, stronger effect = lower value 0.431 | S. cerevisiae deletion strains, locus YLR262C, strain YPT6, stronger effect = lower value 0.528 | S. cerevisiae deletion strains, locus YNL298W, strain CLA4 (second series), stronger effect = lower value 0.83 | S. cerevisiae deletion strains, locus YNR030W, strain Alg12, stronger effect = lower value 0.829 | S. cerevisiae deletion strains, locus YPL241C, strain CIN2, stronger effect = lower value 0.704 | S. cerevisiae deletion strains, locus YPR135W, strain CTF4, stronger effect = lower value 0.405
inactive: S. cerevisiae deletion strains, locus YAL013W, strain DEP1, stronger effect = lower value 0.956 | S. cerevisiae deletion strains, locus YBR229C, strain ROT2, stronger effect = lower value 0.978 | [8] 1.01 | S. cerevisiae deletion strains, locus YDR150W, strain NUM1, stronger effect = lower value 1.01 | S. cerevisiae deletion strains, locus YEL061C, strain CIN8, stronger effect = lower value 0.934 | S. cerevisiae deletion strains, locus YGR078C, strain PAC10, stronger effect = lower value 0.972 | S. cerevisiae deletion strains, locus YGR229C, strain SMI1, stronger effect = lower value 0.951 | S. cerevisiae deletion strains, locus YHR087W, strain rtc3, stronger effect = lower value 0.96 | S. cerevisiae deletion strains, locus YJR043C, strain POL32, stronger effect = lower value 0.977 | S. cerevisiae deletion strains, locus YJR075W, strain HOC1, stronger effect = lower value 0.98 | S. cerevisiae deletion strains, locus YLR058C, strain SHM2 (second series), stronger effect = lower value 0.959 | S. cerevisiae deletion strains, locus YML094W, strain GIM5, stronger effect = lower value 0.941 | S. cerevisiae deletion strains, locus YMR219W, strain ESC1, stronger effect = lower value 0.963 | S. cerevisiae deletion strains, locus YMR263W, strain SAP30, stronger effect = lower value 0.942 | S. cerevisiae deletion strains, locus YNL153C, strain GIM3, stronger effect = lower value 0.986 | S. cerevisiae deletion strains, locus YNL322C, strain KRE1, stronger effect = lower value 0.959 | S. cerevisiae deletion strains, locus YPL055C, strain LGE1, stronger effect = lower value 0.963 | S. cerevisiae strains, strain wild type, stronger effect = lower value 0.967

O=C1/C(=C/c2ccc(C(F)(F)F)cc2)COc2ccccc21
inactive: [1] 0.937 | [2] 0.924 | [3] 0.92 | [4] 0.924 | [5] 0.926 | [6] 0.926 | [7] 0.925 | [8] 0.946 | [9] 0.923 | [10] 0.934 | [11] 0.936 | [12] 0.931 | [13] 0.931 | [14] 0.925 | [15] 0.914 | [16] 0.886 | [17] 0.913 | [18] 0.926 | [19] 0.927 | [20] 0.93 | [21] 0.953 | [22] 0.961 | [23] 0.894 | [24] 0.953 | [25] 0.719 | [27] 0.888 | [28] 0.85 | [29] 0.784 | [30] 0.917 | [31] 0.901 | [32] 0.896 | [33] 0.92 | [34] 0.929 | [35] 0.976 | [36] 0.817 | [37] 0.897 | [38] 0.938 | [39] 0.906 | [40] 0.93 | [41] 0.921 | [43] 0.916 | [44] 0.846 | [45] 0.922 | [46] 0.918 | [47] 0.889 | [48] 0.933 | [49] 0.948 | [50] 0.881 | [51] 0.936 | [52] 0.88 | [53] 0.925 | [54] 0.938 | [55] 0.861 | [56] 0.931 | [57] 0.913 | [58] 0.879 | [59] 0.868 | [60] 0.916 | [61] 0.931 | [62] 0.897 | [63] 0.93 | [64] 0.921 | [65] 0.932 | [67] 0.925 | [68] 0.959 | [69] 0.946 | [70] 0.91 | [71] 0.932
active: [26] 0.824 | [42] 0.823 | [66] 0.852

CC1(C)c2ccccc2N(CCC(N)=O)C12C=Cc1c(ccc3ccccc13)O2 (centres undefined)
inactive: [1] 0.972 | [2] 0.968 | [3] 0.97 | [4] 0.95 | [5] 0.971 | [6] 0.965 | [7] 0.969 | [8] 0.955 | [9] 0.944 | [10] 0.964 | [11] 0.901 | [12] 0.97 | [13] 0.956 | [14] 0.973 | [15] 0.939 | [16] 0.865 | [17] 0.927 | [18] 0.979 | [19] 0.964 | [20] 0.959 | [21] 0.943 | [22] 0.981 | [23] 0.92 | [24] 0.968 | [25] 0.906 | [26] 1.04 | [27] 0.973 | [28] 0.97 | [29] 0.956 | [30] 0.971 | [31] 0.975 | [32] 0.907 | [33] 0.896 | [34] 0.969 | [35] 0.891 | [36] 0.962 | [37] 0.912 | [38] 0.918 | [39] 0.908 | [40] 0.959 | [41] 0.985 | [42] 0.919 | [43] 0.944 | [44] 0.915 | [45] 0.883 | [46] 0.966 | [47] 0.926 | [48] 0.968 | [49] 0.986 | [50] 0.915 | [51] 0.966 | [52] 0.989 | [53] 0.96 | [54] 0.962 | [55] 0.922 | [56] 0.96 | [57] 0.907 | [58] 0.889 | [59] 0.968 | [60] 0.95 | [61] 0.971 | [62] 0.921 | [63] 0.931 | [64] 0.937 | [65] 0.966 | [66] 0.925 | [67] 0.973 | [68] 0.957 | [69] 0.963 | [70] 0.944 | [71] 0.97
